# Data reported in PubChem BioAssay (NCATS).
# Inconclusive results are not listed. A call without a number means that no potency is given here. Calls of active or inactive are those of the source. Calls follow the shape of the dose curve; as a rule, active = well fitted cell-killing curve with a large enough effect; inconclusive = small, poorly fitted or top-dose-only effect, or effect the other way; inactive = no such curve, though single readings can be large or run the other way.
# Test: qHTS assay to identify small molecule inhibitors of chordoma cells - UCH-1 (AID 1259355); also: nearly all actives have a fitted effect of over 55% in size
# Settings: UCH-1 chordoma viability, CellTiter-Glo, 48 h, combination, with auranofin plus four topoisomerase inhibitors; series mostly up to 46.1 µM
# Summary of the method: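 Cells (800/well) were seeded and left overnight at 37 C, 5% CO2, then treated with drugs at 15 concentrations plus a combination mix of auranofin, camptothecin, doxorubicin, rubitecan and topotecan. Viability after 48hr was read by CellTiter-Glo luminescence.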
# Potency is read from the fitted curve at half-maximal effect.
row,Compound,Potency
1,CC(C)[N+](C)(C)CC(O)COc1cccc2ccccc12 (stereo unspecified),inactive
2,C/C=C/C=N/NC(=O)c1ccncc1,inactive
3,OC[C@H]1O[C@@H]2O[C@H]3[C@H](O)[C@@H](O)[C@@H](O[C@H]4[C@H](O)[C@@H](O)[C@@H](O[C@H]5[C@H](O)[C@@H](O)[C@@H](O[C@H]6[C@H](O)[C@@H](O)[C@@H](O[C@H]7[C@H](O)[C@@H](O)[C@@H](O[C@H]8[C@H](O)[C@@H](O)[C@@H](O[C@H]1[C@H](O)[C@H]2O)O[C@@H]8CO)O[C@@H]7CO)O[C@@H]6CO)O[C@@H]5CO)O[C@@H]4CO)O[C@@H]3CO,inactive
4,CCOCCn1c(N2CCCN(C)CC2)nc2ccccc21,inactive
5,Nc1ccc(C(=O)NCC(=O)O)cc1,inactive
6,O=S(=O)(O)c1ccc(O)cc1,inactive
7,Cc1ncc(CO)c(C=O)c1O,inactive
8,CC(C)[C@@H]1CC[C@@H](C)CC1=O,inactive
9,N#CCC(=O)NN,inactive
10,C=C[C@H]1CN2CC[C@H]1C[C@@H]2[C@@H](O)c1ccnc2ccc(OC)cc12,inactive
11,OCc1ccccn1,inactive
12,O=C(O)C(Cc1cc(I)c(O)c(I)c1)c1ccccc1 (stereo unspecified),inactive
13,CC(C)NCC(O)c1ccc2ccccc2c1 (stereo unspecified),inactive
14,C[N+]1(CC2COC(c3ccccc3)(C3CCCCC3)O2)CCCCC1 (stereo unspecified),inactive
15,CC(C)Nc1cccnc1N1CCN(C(=O)c2cc3cc(NS(C)(=O)=O)ccc3[nH]2)CC1,inactive
16,C=C[C@H]1CN2CC[C@H]1C[C@H]2[C@H](O)c1ccnc2ccc(OC)cc12,inactive
17,NC1CCN(c2nc3c(cc2F)c(=O)c(C(=O)O)cn3-c2ccc(F)cc2F)C1 (stereo unspecified),inactive
18,CC(=C(CCOC(=O)C(C)C)SSC(CCOC(=O)C(C)C)=C(C)N(C=O)Cc1cnc(C)nc1N)N(C=O)Cc1cnc(C)nc1N,inactive

row,Compound,Potency
1,CCN1/C(=C/C=C/c2sc3ccccc3[n+]2CC)Sc2ccccc21,7.94 µM (active)
2,CCN1CCN(C(=O)N[C@@H](C(=O)N[C@@H]2C(=O)N3C(C(=O)O)=C(CSc4nnnn4C)CS[C@H]23)c2ccc(O)cc2)C(=O)C1=O,inactive
3,CC(=O)OCC1=C(C(=O)O)N2C(=O)[C@@H](NC(=O)CSc3ccncc3)[C@H]2SC1,inactive
4,Nc1nc(-c2ccccc2)c(Br)c(=O)[nH]1,inactive
5,CC(=O)Nc1ccc(OCC(O)CNC(C)C)cc1 (stereo unspecified),inactive
6,OCCOCCN1CCN(C2=Nc3ccccc3Sc3ccccc32)CC1,inactive
7,CC(O)Cn1cnc2c1c(=O)n(C)c(=O)n2C (stereo unspecified),inactive
8,N[C@H](C(=O)O)[C@@H](O)c1ccc(O)c(O)c1,inactive
9,CCOC(=O)c1c(N)sc2c1CCN(Cc1ccccc1)C2,inactive
10,Oc1c(Cl)cc(Cl)c(Cl)c1Cc1c(O)c(Cl)cc(Cl)c1Cl,25.1 µM (active)
11,C=C[C@@]1(C)CC(=O)[C@]2(O)[C@@]3(C)[C@@H](O)CCC(C)(C)[C@@H]3[C@H](O)[C@H](OC(C)=O)[C@@]2(C)O1,inactive
12,CC(=O)Nc1ccc(OC(=O)c2ccccc2OC(C)=O)cc1,inactive
13,CC(C)(C)CC(C)(C)c1ccc(O)c(-n2nc3ccccc3n2)c1,inactive
14,CN(C)C(=O)Nc1ccc(Cl)c(Cl)c1,inactive
15,CC(C)Cc1ccc(CC(=O)O)cc1,inactive
16,O=C(O)CCC(=O)Nc1ccc(S(=O)(=O)Nc2nccs2)cc1,inactive
17,CNCCc1ccccn1,inactive
18,CN1CCC(OC(c2ccccc2)c2ccccc2)CC1,inactive
